Assay results: PMC4336329 (PLoS ONE, 2015)
The whole screen tested about 310,000 compounds, of which about 14,000 (4.5%) showed an effect of 50% or more. The effect is printed as a negative number. This excerpt belongs to a sample that is enriched for strong results.

These compounds were tested against human ether-à-go-go-related gene (hERG) potassium channel (human, UniProt Q12809) (assay: primary screen, population patch clamp on CHO cells stably expressing hERG; higher = less effect of the substance).
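Note: peak tail current of the secondary pulse compared with the same well before compound.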

Chain of human ether-à-go-go-related gene (hERG) potassium channel (Q12809 whole entry, looked up): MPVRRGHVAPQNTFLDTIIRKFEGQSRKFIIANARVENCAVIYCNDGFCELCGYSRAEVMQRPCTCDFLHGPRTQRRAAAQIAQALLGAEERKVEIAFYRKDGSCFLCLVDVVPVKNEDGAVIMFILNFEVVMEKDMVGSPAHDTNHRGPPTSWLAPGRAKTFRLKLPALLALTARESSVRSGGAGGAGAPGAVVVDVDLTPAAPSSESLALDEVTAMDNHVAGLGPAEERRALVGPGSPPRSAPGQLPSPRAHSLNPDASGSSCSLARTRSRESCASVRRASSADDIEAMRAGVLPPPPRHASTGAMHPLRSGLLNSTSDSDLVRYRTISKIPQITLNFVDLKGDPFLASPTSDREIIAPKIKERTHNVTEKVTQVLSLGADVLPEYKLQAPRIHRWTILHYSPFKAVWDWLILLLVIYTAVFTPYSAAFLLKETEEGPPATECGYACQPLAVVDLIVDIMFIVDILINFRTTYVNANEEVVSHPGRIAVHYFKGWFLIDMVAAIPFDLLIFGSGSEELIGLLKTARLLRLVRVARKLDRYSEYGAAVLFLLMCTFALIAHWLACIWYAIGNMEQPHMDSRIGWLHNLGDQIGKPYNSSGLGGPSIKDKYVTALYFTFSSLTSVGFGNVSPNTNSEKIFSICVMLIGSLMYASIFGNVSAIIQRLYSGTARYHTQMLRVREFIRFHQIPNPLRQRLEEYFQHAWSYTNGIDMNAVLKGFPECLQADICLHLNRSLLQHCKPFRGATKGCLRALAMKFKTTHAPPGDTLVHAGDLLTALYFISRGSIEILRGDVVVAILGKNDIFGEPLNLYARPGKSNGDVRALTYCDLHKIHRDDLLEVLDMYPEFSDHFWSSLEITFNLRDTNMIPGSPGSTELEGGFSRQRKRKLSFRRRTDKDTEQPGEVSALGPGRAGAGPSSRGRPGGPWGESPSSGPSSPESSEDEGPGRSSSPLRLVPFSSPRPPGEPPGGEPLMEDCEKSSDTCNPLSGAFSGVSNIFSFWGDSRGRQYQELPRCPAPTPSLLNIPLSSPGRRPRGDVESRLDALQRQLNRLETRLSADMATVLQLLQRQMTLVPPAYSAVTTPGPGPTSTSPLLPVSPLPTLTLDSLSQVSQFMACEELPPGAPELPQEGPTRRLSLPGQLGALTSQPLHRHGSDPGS

Compared with `Cc1cc(C)cc(NC(=O)Cn2c(-c3ccccc3Cl)nc3ccccc32)c1`, `O=C(CS(=O)(=O)Cc1ccccc1)Nc1ccccc1Cl` is lower in “hERG current change (%, negative = inhibition) at 10uM” value: 5.5% for the first, 1.09% for the second.

Compared with `CCCCC(CC)CNC(=O)c1cccs1` (stereo not drawn), `CCOC(=O)CNC(=O)CSc1nnc(-c2cccc(OC)c2)n1CC` is lower in “hERG current change (%, negative = inhibition) at 10uM” value: 8.33% for the first, 7.24% for the second.

Compared with `O=S(=O)(c1ccc(Nc2ccc3c(c2)OCO3)nc1)N1CCOCC1`, `CC(=O)c1ccc(S(=O)(=O)NC2CC(=O)N(c3ccc4c(c3)OCCO4)C2)cc1` (stereo not drawn) is higher in “hERG current change (%, negative = inhibition) at 10uM” value: -13.2% for the first, 5.79% for the second.

Going from `COc1ccc(N(C(=O)c2cccnc2)S(=O)(=O)c2cc(OC)ccc2OC)cc1` to `CCOC(=O)CSc1nnc(CNC(=O)c2ccc(OC)cc2OC)n1-c1ccc(OC)cc1`, the “hERG current change (%, negative = inhibition) at 10uM” value falls from -21.8% to -50.1%.

First: Cc1ccc(C2CC(=O)C=C(O)C2)cc1 (stereo not drawn)
Second: CNC(=O)CSc1nnc(-c2ccco2)n1-c1ccc(C)cc1
The “hERG current change (%, negative = inhibition) at 10uM” value of the first is higher: 3.29% for the first, -49.5% for the second.

Going from `CSCC(C)N1CCC(n2nccc2NC(=O)c2ccc3c(c2)OCO3)CC1` (stereo not drawn) to `Cc1ccc(-n2c(SCC(=O)Nc3ccc4c(c3)OCCO4)nnc2-c2ccco2)cc1`, the “hERG current change (%, negative = inhibition) at 10uM” value falls from -2.95% to -30.9%.

First: Cc1ccc(CCNS(=O)(=O)c2cc3c(cc2C)n(C)c(=O)c(=O)n3C)cc1
Second: Cc1ccc(S(=O)(=O)NCCC(=O)Nc2cc(F)ccc2C)cc1C
The “hERG current change (%, negative = inhibition) at 10uM” value of the first is lower: -30.8% for the first, 2.51% for the second.

Compared with `CCOC(=O)CNC(=O)CSc1nnc(-c2cccc(C)c2)n1-c1ccc(OC)cc1`, `CCOC(=O)CNC(=O)CSc1nnc(-c2ccc(OC)cc2)n1CC` is higher in “hERG current change (%, negative = inhibition) at 10uM” value: -62% for the first, 10.5% for the second.

Going from `CCOC(=O)CSc1nnc(-c2ccco2)n1-c1ccccc1` to `CCOC(=O)CSc1nnc(-c2ccco2)n1-c1ccc(C)cc1`, the “hERG current change (%, negative = inhibition) at 10uM” value falls from -27.6% to -61.9%.

First: COC(=O)CSc1nnc(-c2ccco2)n1-c1ccc(C)cc1
Second: CCOc1ccc(-n2c(SCC(N)=O)nnc2-c2ccco2)cc1
The “hERG current change (%, negative = inhibition) at 10uM” value of the first is lower: -24.2% for the first, -1.15% for the second.

Going from `CCNC(=O)CSc1nnc(-c2ccccc2)n1-c1ccc(OCC)cc1` to `CCOc1ccc(NC(=O)CSc2nnc(-c3ccccc3)n2N)cc1`, the “hERG current change (%, negative = inhibition) at 10uM” value rises from -62.8% to 6.02%.

Going from `Cc1ccc(-n2c(SCC(=O)Nc3ccc4cn[nH]c4c3)nnc2-c2ccco2)cc1` to `COc1ccc(-n2c(SCC(=O)Nc3nccs3)nnc2-c2ccoc2C)cc1`, the “hERG current change (%, negative = inhibition) at 10uM” value falls from -62.4% to -80%.

Going from `CCOc1ccc(-n2c(-c3ccccc3)nnc2-c2ccccc2)cc1` to `CCOC(=O)CSc1nnc(-c2ccoc2C)n1-c1ccc(OCC)cc1`, the “hERG current change (%, negative = inhibition) at 10uM” value falls from -6.7% to -66.5%.

Going from `CCn1c(C)nc2cc(C(=O)N/N=C/c3ccccc3C)ccc21` to `Cc1ccc(/C=N\NC(=O)/C(=C\Nc2nccc(C)n2)NC(=O)c2ccccc2)cc1`, the “hERG current change (%, negative = inhibition) at 10uM” value rises from -12.8% to -9.72%.

Compared with `Cc1cc2c(C)nc(Cc3ccccc3)nc2o1`, `CCOC(=O)c1c(O)c2ccccc2oc1=O` is lower in “hERG current change (%, negative = inhibition) at 10uM” value: 14.7% for the first, -18.7% for the second.

First: CCOc1cc2[nH]c(=O)n(Cc3ccc(C(=O)NCCCN4CCCC4=O)cc3)c(=O)c2cc1OCC
Second: CCOC(=O)CSc1nnc(CNC(=O)c2ccccc2OC)n1-c1ccc(OC)cc1
The “hERG current change (%, negative = inhibition) at 10uM” value of the first is higher: 16.2% for the first, -28.8% for the second.

First: CCOC(=O)C1=C(C)Nc2nc(SC)nn2C1c1ccc(C(=O)OC)cc1 (stereo not drawn)
Second: CCOC(=O)c1c(-c2ccccc2Cl)csc1NC(=O)CSc1nc(C)cc(=O)[nH]1
The “hERG current change (%, negative = inhibition) at 10uM” value of the first is higher: 5.26% for the first, 4.37% for the second.

Going from `C=C1C(=O)O[C@@H]2C[C@@H](C)[C@@H]3C=CC(=O)[C@@]3(C)[C@@H](OC(=O)CC(=O)O[C@H]3[C@@H]4C(=C)C(=O)O[C@@H]4C[C@@H](C)[C@@H]4C=CC(=O)[C@]43C)[C@H]12` to `CC1CCCCC1NC(=O)CC1Oc2ccccc2NC1=O` (stereo not drawn), the “hERG current change (%, negative = inhibition) at 10uM” value rises from -38.6% to 0.244%.

First: COc1ccc(CNC(=O)C2CCN(S(=O)(=O)c3cccnc3)CC2)cc1
Second: Cc1ccc(OCC(=O)Nc2nnc(S(=O)(=O)N3CCC(C)CC3)s2)cc1
The “hERG current change (%, negative = inhibition) at 10uM” value of the first is lower: 12.9% for the first, 19.2% for the second.

First: CN1C(=O)CN=C(c2ccc(Cl)cc2)c2cc(Cl)ccc21
Second: CCOC(=O)CSc1nnc(-c2ccoc2C)n1-c1ccc(C)cc1
The “hERG current change (%, negative = inhibition) at 10uM” value of the first is lower: -33.8% for the first, -19.3% for the second.

First: COc1cccc(-n2ccnc2SCC(=O)Nc2nccs2)c1
Second: COc1cccc(-n2c(SCC(=O)Nc3nccs3)nnc2-c2ccoc2C)c1
The “hERG current change (%, negative = inhibition) at 10uM” value of the first is higher: -6.22% for the first, -76.8% for the second.

Compared with `CCOC(=O)CSc1nnc(CNC(=O)c2ccc(OC)cc2OC)n1C`, `COc1cccc(C(=O)NCc2nnc(SCC(=O)Nc3nccs3)n2-c2cccc(C)c2)c1` is higher in “hERG current change (%, negative = inhibition) at 10uM” value: -18.4% for the first, -18.3% for the second.

Going from `COc1ccc(-n2c(CSc3nc(C)cc(C)n3)nnc2SCC(=O)Nc2nccs2)cc1` to `Cn1c(SCC(=O)Nc2nccs2)nnc1-c1ccco1`, the “hERG current change (%, negative = inhibition) at 10uM” value rises from -13.2% to -5.22%.

First: COc1ccc(C2(C(=O)NCCCN(C)C)CCOCC2)cc1
Second: C=CCc1ccc(OCc2ccc(C(=O)OC)o2)c(OC)c1
The “hERG current change (%, negative = inhibition) at 10uM” value of the first is higher: 7.45% for the first, -12.1% for the second.

Going from `CCN(CC)S(=O)(=O)c1cc(C(=O)O)ccc1Cl` to `CN(CC(=O)Nc1ccccc1Cl)C(=O)COC(=O)c1ccc(S(=O)(=O)C(F)F)cc1`, the “hERG current change (%, negative = inhibition) at 10uM” value falls from 11% to -69.9%.

Going from `CC(=O)c1ccc(Sc2nnc(C)s2)c([N+](=O)[O-])c1` to `O=C(NNC(=O)c1ccc([N+](=O)[O-])o1)c1ccccc1`, the “hERG current change (%, negative = inhibition) at 10uM” value falls from 1.07% to -6.59%.

First: CC(=O)Oc1ccc(-c2ccc(C(=O)OCC(=O)N(C)CC(=O)Nc3ccccc3Cl)cc2)cc1
Second: CN(CC(=O)Nc1ccccc1Cl)C(=O)COC(=O)c1ccc(C(F)(F)F)cc1
The “hERG current change (%, negative = inhibition) at 10uM” value of the first is lower: -68.9% for the first, -9.53% for the second.

First: CC[C@H](C)[C@H](NC(=O)OCc1ccccc1)C(=O)OCC(=O)N(C)CC(=O)Nc1ccccc1Cl
Second: CN(CC(=O)Nc1ccccc1Cl)C(=O)COC(=O)c1ccccc1[N+](=O)[O-]
The “hERG current change (%, negative = inhibition) at 10uM” value of the first is lower: -64.5% for the first, -6.07% for the second.

First: CN(CC(=O)Nc1ccccc1Cl)C(=O)COC(=O)C1=COCCO1
Second: CN(CC(=O)Nc1ccccc1Cl)C(=O)COC(=O)C1CC1
The “hERG current change (%, negative = inhibition) at 10uM” value of the first is higher: 5.89% for the first, -2.87% for the second.

Going from `CN(CC(=O)Nc1ccccc1Cl)C(=O)COC(=O)c1ccc(Cl)nc1` to `CN(CC(=O)Nc1ccccc1Cl)C(=O)COC(=O)c1nc(Cl)ccc1Cl`, the “hERG current change (%, negative = inhibition) at 10uM” value falls from 4.99% to -20%.
